The supplement of paper PMC9694430

tested on: LOC_OS04G35114-cb001; assay: thermal shift delta Tm vs DMSO control; higher = stronger stabilization (binding); conditions: 12.5 µM; protein concentration 2 µM
Method in brief: (§1)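 Purified, E. coli-expressed rice kinase domain constructs were tested by differential scanning fluorimetry in 96-well plates: 19.5 μl of 2 μM kinase in 100 mM potassium phosphate pH 7.5, 150 mM NaCl, 10% glycerol, 5 × SYPRO Orange, plus compound in DMSO. Fluorescence was read from 25°C to 95°C at 0.05°C/s. Melting temperatures came from Boltzmann fits, and the shift is the triplicate mean relative to protein with DMSO alone.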

SMILES | thermal shift delta Tm
Cn1c(Nc2ccc(C(F)(F)F)cc2)nc2cc(Oc3ccnc(-c4ncc(C(F)(F)F)[nH]4)c3)ccc21 | 1.17 °C
CCOc1cc(N2CCC(O)CC2)ccc1Nc1ncc2c(n1)N(C)c1ccccc1C(=O)N2C | 0.71 °C
O=C(O)c1ccc(Nc2ncc3c(n2)-c2ccc(Cl)cc2C(c2c(F)cccc2F)=NC3)cc1 | 0.54 °C
C[C@@H]1CN(C(=O)c2ccc(NC(=O)c3cc(O[C@H](C)c4c(Cl)ccc(F)c4Cl)c(N)nn3)cc2)C[C@H](C)N1 [Ensartinib (X-396)] | 8.12 °C
COc1ccc(F)c(F)c1C(=O)c1cnc(NC2CCN(S(C)(=O)=O)CC2)nc1N | 0.62 °C
N#Cc1cnc(Nc2cc(NC[C@H]3CNCCO3)c(C(F)(F)F)cn2)cn1 | 1.35 °C
O=c1nc(N2CCOCC2)oc2c(-c3cccc4c3sc3ccccc34)cccc12 | -0.68 °C
Cc1nc(Nc2ncc(C(=O)Nc3c(C)cccc3Cl)s2)cc(N2CCN(CCO)CC2)n1 [Dasatinib] | 5.79 °C
Cc1cc(Nc2cc(N3CCN(C)CC3)nc(/C=C/c3ccccc3)n2)n[nH]1 [ENMD-2076 L-(+)-Tartaric acid] | 6.49 °C

tested on: T1, LOC_OS04G38480-cb003; assay: as above; conditions: 12.5 µM; protein concentration 2 µM
T1 sequence (whole entry): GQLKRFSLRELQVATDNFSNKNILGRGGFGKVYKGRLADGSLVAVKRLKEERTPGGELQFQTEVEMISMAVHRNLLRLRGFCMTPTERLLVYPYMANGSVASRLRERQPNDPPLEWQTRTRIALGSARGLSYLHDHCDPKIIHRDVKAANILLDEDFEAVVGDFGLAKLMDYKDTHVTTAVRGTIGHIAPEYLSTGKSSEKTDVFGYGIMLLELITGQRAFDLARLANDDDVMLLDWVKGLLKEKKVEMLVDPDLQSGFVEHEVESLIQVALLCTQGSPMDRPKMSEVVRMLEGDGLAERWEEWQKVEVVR
Method in brief: as §1

SMILES | thermal shift delta Tm
CN1CCN(c2cccc(Nc3nc4c(-c5ccc(S(C)(=O)=O)cc5)cccn4n3)c2)CC1 | 1.42 °C
C[C@@H](NC(=O)c1ncnc(N)c1Cl)c1ncc(C(=O)Nc2cc(C(F)(F)F)c(Cl)cn2)s1 | 0.76 °C
N#CC(=C(/N)Sc1ccccc1N)/C(C#N)=C(\N)Sc1ccccc1N | -1.15 °C
Cc1cc(Nc2cc(N3CCN(C)CC3)nc(/C=C/c3ccccc3)n2)n[nH]1 | 1.95 °C
OCCn1cc(-c2ccc3c(c2)CC/C3=N\O)c(-c2ccncc2)n1 | 0.49 °C
COc1cc2c(c(OC)c1OC)-c1c(cc3c(c1OC)OCO3)CC(C)C(C)C2 (configuration not stated) [Schisandrin B (Sch B)] | 0.75 °C
COc1cc(N2CCN(C)CC2)ccc1Nc1nccc(-c2cn(C)c3cnccc23)n1 | 1.32 °C
CN(c1ccccc1CNc1nc(Nc2ccc3c(c2)CC(=O)N3)ncc1C(F)(F)F)S(C)(=O)=O | 3.54 °C
CNC(=O)c1ccc(Nc2ncc(C(F)(F)F)c(NCc3nccnc3N(C)S(C)(=O)=O)n2)cc1 | 2.85 °C
O=C(O)c1ccc2c3c1cccc3c(=O)n1c3ccccc3nc21 | 2.31 °C
Cc1nc(Nc2n[nH]c3c2CN(C(=O)N[C@H](CN(C)C)c2ccccc2)C3(C)C)c2sccc2n1 | 0.43 °C
C[C@H]1[C@H](C)CC[C@]2(C(=O)O)CC[C@]3(C)C(=CC[C@@H]4[C@@]5(C)C[C@@H](O)[C@H](O)[C@@](C)(CO)[C@@H]5CC[C@]43C)[C@H]12 [Asiatic Acid] | 0.96 °C
COc1ccc(-c2cc3nccn3c(Nc3ncccc3C(N)=O)n2)cc1OC | 1.69 °C
O=C(NCc1ccccc1)c1csc(Nc2ccncn2)n1 [Thiazovivin] | 0.41 °C
COc1cc(Nc2ncc(F)c(Nc3ccc4c(n3)NC(=O)C(C)(C)O4)n2)cc(OC)c1OC [R406 (free base)] | 4.51 °C
Cc1ccc(S(=O)(=O)/C=C/C#N)cc1 | 0.47 °C
O=c1c(O)c(-c2ccc(O)c(O)c2)oc2cc(O)cc(O)c12 [Quercetin] | 3.37 °C
C[C@H]1CNC(=O)c2cnn3ccc(nc23)N[C@H](C)c2cc(F)ccc2O1 | 3.37 °C
C[C@@H](Nc1cc(F)cc(F)c1)c1cc(C(=O)N(C)C)cc2c(=O)cc(N3CCOCC3)oc12 | 1.21 °C
Nc1cccc(-c2cc3c(Oc4cccc(O)c4)ncnc3[nH]2)c1 | 2.16 °C
CC[C@H](CO)Nc1nc(NCc2ccccc2)c2ncn(C(C)C)c2n1 [Roscovitine (Seliciclib,CYC202)] | 0.99 °C
CCn1c(=O)c(-c2ccc(Cl)cc2Cl)cc2cnc(Nc3ccc(N4CCNCC4)c(F)c3)nc21 | 3.17 °C
Cc1c[nH]c2nc(Nc3ccc(N4CCN(C)CC4)c(F)c3)nc(-c3cccc(CC#N)c3)c12 | 6.06 °C
N#C/C(=C(/N)Sc1ccc(N)cc1)c1ccccc1C(F)(F)F | 0.37 °C
FC(F)(F)c1ccc(CNc2ccc(Cc3c[nH]c4ncc(Cl)cc34)cn2)cn1 [Pexidartinib (PLX3397)] | 4.16 °C
COc1cc(N2CCC(N(C)C)CC2)ccc1Nc1ncc(Cl)c(Nc2ccccc2P(C)(C)=O)n1 | 3.65 °C
CCN(CC)CCNC(=O)c1c(C)[nH]c(/C=C2\C(=O)Nc3ccc(F)cc32)c1C [Sunitinib Malate] | 2.16 °C
CCC(=O)Nc1cccc(Oc2nc(Nc3ccc(N4CCN(C)CC4)cc3OC)ncc2Cl)c1 | 1.83 °C
